From PubChem BioAssay (NCATS)
Records with an inconclusive call do not appear. Unmarked numbers belong to inactive results. Active and inactive are the calls of the source. The call rests on the fitted dose curve; in most records, active means well fitted inhibition curve with a large enough effect; inconclusive means small, poorly fitted or top-dose-only effect; inactive means flat fitted curve, though single readings scatter.

system: KB-3-1; assay: Cytotoxic Profiling of Annotated Libraries Using Quantitative High-Throughput Screening (AID 1296008); conditions: Five cell lines viability, CellTiter-Glo ATP luminescence, 48-72 h; max response: hits give low values; further: nearly all actives have a fitted effect of over 60% in size
Outline: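 Cytotoxicity was measured as CellTiter-Glo ATP luminescence, read after 10 min at room temperature. Compound treatment of the cells lasted 48 or 72 hr at 37 degrees Celsius in a qHTS format.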
On the % scale 0 is the no-effect control and ±100 the full control effect; potency means the concentration at half of the fitted maximal effect.

Going from `O=C1CCO1` to `CC(C)CCC(=O)O[C@H]1CC[C@H]2[C@@H]3CCC4=CC(=O)CC[C@]4(C)[C@H]3CC[C@]12C`, the max response rises from -17.3% to 19.3%.

Going from `O=S(=O)(O)c1cc(O)ccc1O` to `Oc1cc(Cl)c(Cl)cc1Cl`, the max response falls from 6.29% to 0.226%.

Compared with `CCC1(CC)C(=O)NC(=O)N(C)C1=O`, `CCN(CC)C(=O)/C(Cl)=C(\C)OP(=O)(OC)OC` is higher in max response: -2.91% for the first, -1.44% for the second.

Going from `Clc1ccccc1Cl` to `O=C1CN(O)C(c2ccccc2)=c2cc(Cl)ccc2=N1`, the max response falls from 4.39% to -7.95%.

Going from `c1ccc(C2(N3CCCC3)CCCCC2)cc1` to `C[N+]1(C)[C@@H]2CC[C@H]1CC(OC(=O)c1c[nH]c3ccccc13)C2` (stereo partly specified), the max response falls from 2% to -6.15%.

Going from `OC[C@@H](O)[C@H]1O[C@@H]2O[C@H](C(Cl)(Cl)Cl)O[C@@H]2[C@H]1O` to `ClC(Cl)(Cl)Cl`, the max response falls from 3.48% to -1.06%.

First: C#CC(C)(O)CC (stereo unspecified)
Second: FC(F)OC(F)(F)C(F)Cl (stereo unspecified)
The max response of the first is lower: -2.82% for the first, -1.37% for the second.

In the case of `O=C1OC2(c3cc(Br)c(O)cc3Oc3c2cc(Br)c(O)[c]3[Hg])c2ccccc21` (stereo unspecified), the max response was 6.88%.

In the case of `CC(=O)O[C@H]1C[C@H](O[C@H]2[C@@H](O)C[C@H](O[C@H]3[C@@H](O)C[C@H](OC4CC[C@@]5(C)[C@H](CC[C@@H]6[C@@H]5CC[C@]5(C)[C@@H](C7=CC(=O)OC7)CC[C@]65O)C4)O[C@@H]3C)O[C@@H]2C)O[C@H](C)[C@H]1O[C@@H]1O[C@H](CO)[C@@H](O)[C@H](O)[C@H]1O` (stereo partly specified), the Potency was 206 nM (active).
